# Laboratory results: PubChem BioAssay (NCATS)
# Records with an inconclusive call do not appear. The source made the active and inactive calls. The call rests on the fitted dose curve; in most records, active means well fitted cell-killing curve with a large enough effect; inconclusive means small, poorly fitted or top-dose-only effect, or effect the other way; inactive means no such curve, though single readings can be large or run the other way. Non-standard residues stand in square brackets, D forms with d. Residues, ends and D or L forms follow the SMILES beside them. *: point of attachment. Nva = CCC[C@H](N)C(=O)O; Cbz = O=C(OCc1ccccc1)*
# Test: Quantitative High-Throughput drug screen in 47 multiple myeloma cell lines against the NCATS MIPE library collection: PE2_PLB cell viability assay (AID 1919869); further: nearly all actives have a fitted effect of over 35% in size
# Details: PE2_PLB myeloma cells viability, ATP luminescence, 48 h; series mostly up to 45.8 µM; viability (% of control): at the top concentration
# Excerpt: PI: Beverly A. Mock Ph.D.
# Laboratory of Cancer Biology and Genetics,
# Center for Cancer Research, National Cancer Institute,
# National Institute of Health, Bethesda, Maryland
# Drug resistance and disease progression are common in multiple myeloma (MM) patients, underscoring the need for new therapeutic combinations. […] We hypothesized that effective combinations would reduce MYC expression and enhance p16 activity. […] These preclinical data identify potentially useful drug combinations for evaluation in drug-resistant MM and reveal potential mechanisms of combined drug sensitivity.
# Described herein is the primary MIPE qHTS used to cherrypick compounds. Validated compounds were then further tested for potential synergistic activiy.
# [1] Peat TJ, Gaikwad SM, Dubois W, Gyabaah-Kessie N, Zhang S, Gorjifard S, Phyo Z, Andres M, Hughitt VK, Simpson RM, Miller MA, Girvin AT, Taylor A, Williams D, D'Antonio N, Zhang Y, Rajagopalan A, Flietner E, Wilson K, Zhang X, Shinn P, Klumpp-Thomas C, McKnight C, Itkin Z, Chen L, Kazandijian D, Zhang J, Michalowski AM, Simmons JK, Keats J, Thomas CJ, Mock BA. Drug combinations identified by high-throughput screening promote cell cycle transition and upregulate Smad pathways in myeloma. Cancer Lett. 2023 Aug 1;568:216284. doi: 10.1016/j.canlet.2023.216284. Epub 2023 Jun 24. PMID: 37356470; PMCID: PMC10408729.
# SEQUENCE No. (e.g., 1, 2, 3, etc.); […] (e.g., Cells, Incubation, Reagent, etc.); VALUE and DESCRIPTION.
# 1; Cells; 5 uL; white, solid bottom 1536-well Greiner assay plate.
# 2; Compounds; 23 nL; Kalypsis pin tool (Wako USA) equipped with a 1536-well pin head to transfer to the assay plates.
# 3; Incubation; 48 hours; 37C incubation.
# 4; Reagent;5uL; CellTiter Glo (Promega).
# 5; Detector; 425V; Luminescence; Viewlux PerkinElmer.
# NOTES (numbers refer to Sequence numbers above)
# 1. The cell-based screening methods employed in this study were like those previously published. Briefly, the corresponding myeloma cell lines were screened in 1,536-well plates with 500 cells, 5-uL per well for inhibition of cell viability (assessed by measuring ATP levels with CellTiterGlo).
# 2. NCATS MIPE 4.0 library of approved and investigational drugs were added using the Kalypsis pin tool. Wells treated with DMSO only for 100% viability and media only for 0% viability were used as controls.
# 3. The assay plates were covered and incubated for 48 hours in a 37C, 5% CO2 incubator with controlled humidity.
# 4. After 48 hours, CellTilter-GloTM luminescent substrate mix (Promega) reagent was added to the assay plate and plates we incubated for 5 min at room temperature.
# 5. Signal was measured as median relative luminescence units on a ViewLux (PerkinElmer) multiplate reader.
# [1] Heske CM, Davis MI, Baumgart JT, Wilson K, Gormally MV, Chen L, Zhang X, Ceribelli M, Duveau DY, Guha R, Ferrer M, Arnaldez FI, Ji J, Tran HL, Zhang Y, Mendoza A, Helman LJ, Thomas CJ. Matrix Screen Identifies Synergistic Combination of PARP Inhibitors and Nicotinamide Phosphoribosyltransferase (NAMPT) Inhibitors in Ewing Sarcoma. Clin Cancer Res. 2017 Dec 1;23(23):7301-7311. doi: 10.1158/1078-0432.CCR-17-1121. Epub 2017 Sep 12. PMID: 28899971; PMCID: PMC6636827.
# Potency means the concentration at half of the fitted maximal effect.
Compound,Potency,viability (% of control)
CC(=O)NCC(=O)N1[C@H]2CC[C@H]1c1cc(Nc3ncc(C(F)(F)F)c(NC4CCC4)n3)ccc12,1.66 µM (active),–
CCc1ccc(C(=O)Nc2cc(CN3CCN(C)CC3)cc(C(F)(F)F)c2)cc1C#Cc1cnc2ccnn2c1,4.69 µM (active),–
CC(=O)[C@]1(O)Cc2c(O)c3c(c(O)c2[C@@H](O[C@H]2C[C@H](N)[C@@H](O)[C@H](C)O2)C1)C(=O)c1ccccc1C3=O,0.132 µM (active),–
Cc1[nH]c(C=C2C(=O)Nc3ccccc32)c(C)c1CCC(=O)O,9.35 µM (active),–
O=c1c(O)c(-c2ccc(O)c(O)c2)oc2cc(O)ccc12,14.8 µM (active),–
C=CCNc1c(O)cc2c(O)c1C[C@@H](C)C[C@H](OC)[C@@H](O)[C@@H](C)C=C(C)[C@H](OC(N)=O)[C@@H](OC)C=CC=C(C)C(=O)N2,1.48 µM (active),–
O=C(Nc1cc2cc[nH]c2cn1)c1ccccc1,10.5 µM (active),–
Oc1ccc(-c2ccc(-c3cc(Nc4cccc(CNC5CC5)c4)n[nH]3)cc2)c(O)c1,1.32 µM (active),–
COc1ccc(Nc2cc(-c3cnc(N)nc3)nc(N3CCOCC3)n2)cn1,3.32 µM (active),–
CC(=O)ON=C1C(c2c(O)[nH]c3cc(Br)ccc23)=Nc2ccccc21,4.69 µM (active),–
CC(=CC(=O)Nc1ccccc1C(=O)O)c1ccc2ccccc2c1,23.5 µM (active),–
O=C(C=CC=Cc1ccc2c(c1)OCO2)N1CCCCC1,–,93.6% (inactive)
CC1(C)[C@H](O[C@H]2O[C@H](C(=O)O)[C@@H](O)[C@H](O)[C@H]2O[C@@H]2O[C@H](C(=O)O)[C@@H](O)[C@H](O)[C@H]2O)CC[C@@]2(C)[C@H]1CC[C@]1(C)[C@H]2C(=O)C=C2[C@H]3C[C@@](C)(C(=O)O)CC[C@]3(C)CC[C@]21C,–,144% (inactive)
CCOc1cc2c(c(F)c1OCC)C(=N)N(CC(=O)c1cc(N3CCOCC3)c(OC)c(C(C)(C)C)c1)C2,20.9 µM (active),–
CC(=O)C1=C(O)C=C2Oc3c(C(C)=O)c(O)c(C)c(O)c3C2(C)C1=O (stereo not given),–,103% (inactive)
OC[C@@H](O)[C@@H](O)[C@H](O)[C@@H](O)CO,–,116% (inactive)
C[C@H](NCc1ccc2c(c1)nc(NC(=O)c1ccc(-c3cn[nH]c3)s1)n2CCc1ccccc1)C(C)(C)C,1.05 µM (active),–
CON=C(C(=O)N[C@@H]1C(=O)N2C(C(=O)O)=C(CSC(=O)c3ccco3)CS[C@H]12)c1csc(N)n1,–,88.2% (inactive)
C#C[C@]1(O)CC[C@@H]2[C@@H]3CCc4cc(O)ccc4[C@H]3CC[C@@]21C,16.6 µM (active),–
C=CC[C@@H]1C=C(C)C[C@H](C)C[C@H](OC)[C@H]2O[C@@](O)(C(=O)C(=O)N3CCCC[C@H]3C(=O)O[C@H](C(C)=C[C@@H]3CC[C@H](O)[C@H](OC)C3)[C@@H](C)[C@@H](O)CC1=O)[C@@H](C)C[C@@H]2OC,2.64 µM (active),–

Compound,Potency,viability (% of control)
COc1cccc2c1C(=O)c1c(O)c3c(c(O)c1C2=O)C[C@@](O)(C(=O)CO)C[C@@H]3O[C@H]1C[C@H](N)[C@@H](O)[C@H](C)O1,0.148 µM (active),–
CCOC(=O)N1CCN([N+]([O-])=NOc2ccc([N+](=O)[O-])cc2C#N)CC1,0.743 µM (active),–
C=C1CCC2[C@](C)(CO)C(O)CC[C@]2(C)C1CC=C1C(=O)OCC1O (stereo not given in full),–,106% [at 92.2 µM] (inactive)
COC(=O)C=CC(=O)OC,5.26 µM (active),–
CCC[C@H]1C[C@H](C(=O)N[C@@H]([C@@H]2O[C@@H](SC)[C@@H](O)[C@@H](O)[C@@H]2O)[C@H](C)Cl)N(C)C1,–,99.7% (inactive)
Cc1ncc(-c2ccnc(Nc3ccc(S(C)(=O)=O)cc3)n2)n1C(C)C,2.35 µM (active),–
Cc1ccc(-n2[nH]c(C)c(N=Nc3cccc(-c4cccc(C(=O)O)c4)c3O)c2=O)cc1C,26.4 µM (active),–
N#Cc1cc(NC(=O)Nc2nnc(-c3ccncc3)s2)ccc1-c1cn[nH]c1,–,91.4% (inactive)
C=C1C[C@@]2(O)O[C@@]3(C[C@H]2C(C)C)[C@H](C)CC[C@H]13,–,99% (inactive)
COc1ccc(CCC(=O)c2c(O)cc(O[C@@H]3O[C@H](CO)[C@@H](O)[C@H](O)[C@@H]3O[C@@H]3O[C@@H](C)[C@H](O)[C@@H](O)[C@@H]3O)cc2O)cc1O,7.43 µM (active),–
O=C(C[C@@H]1CC=CCCC(=O)O[C@H](c2ccccc2)CNC1=O)NCc1ccc(Cl)cc1,9.35 µM (active),–
COc1cc2ncnc(Nc3cccc(Br)c3)c2cc1OC,5.9 µM (active),–
CCC[C@@H](C=O)NC(=O)[C@H](CC(C)C)NC(=O)[C@H](CC(C)C)NC(=O)OCc1ccccc1 (Cbz-Leu-Leu-[Nva]-aldehyde),0.418 µM (active),–
CCCCOc1ccc(C(=O)Nc2ccc(F)cc2F)cc1,–,93.1% (inactive)
Cc1cnc(Nc2ccc(N3CCN(C)CC3)cc2)nc1Nc1cccc(S(=O)(=O)NC(C)(C)C)c1,1.32 µM (active),–
C[C@@H]1CC[C@@]2(OC1)OC1CC3C4CC=C5CC(O)CCC5(C)C4CCC3(C)C1[C@@H]2C (stereo not given in full),–,121% (inactive)
C=CC(=O)N1CCc2ccc(-n3c(=O)ccc4cnc5ccc(-c6cnn(C)c6)cc5c43)cc21,1.66 µM (active),–
CC(C)C[C@H](NC(=O)CNC(=O)c1cc(Cl)ccc1Cl)B1OC(=O)CC(CC(=O)O)(C(=O)O)O1 (stereo not given in full),0.0296 µM (active),–
COc1cc(CCc2cc(NC(=O)c3ccc(N4C[C@@H](C)N[C@@H](C)C4)cc3)n[nH]2)cc(OC)c1,11.8 µM (active),–
C=C1C(=O)O[C@H]2[C@@H]1CCC(C)=CCC[C@@]1(C)O[C@@H]21,3.32 µM (active),–
